From PubChem BioAssay AID504467 (National Center for Advancing Translational Sciences (NCATS), 2011)
The campaign covered roughly 330,000 compounds. About 7,700 (2.3%) were called active. Inconclusive results (about 26%) are left out. The call rests on the fitted dose curve; in most records, active means well fitted inhibition curve with a large enough effect; inconclusive means small, poorly fitted or top-dose-only effect, or effect the other way; inactive means flat fitted curve, though single readings scatter. Shown is part of a subset that was picked to be rich in actives.

Assay: qHTS screen for small molecules that inhibit ELG1-dependent DNA repair in human embryonic kidney (HEK293T) cells expressing luciferase-tagged ELG1; further: nearly all actives have a fitted effect of over 55% in size
Settings: HEK293T ELG1-luciferase reporter, luminescence, 16 h, DNA damage induced by 5-fluorouridine; series mostly up to 46.1 µM; activity change, negative = inhibition: at the top concentration
Description: NIH Molecular Libraries Probe Production Network [MLPCN] NIH Chemical Genomics Center [NCGC] MLPCN Grant: 1 R03 MH092164-01 Assay Provider: Kyungjae Myung, NHGRI, NIH Keywords: MLPCN, qHTS, NCGC, genotoxicity, cancer Assay Overview: Cancer cells divide rapidly compared to normal cells in the body. During cell division, cancer cells need to duplicate their genome by DNA replication. The failure of genome duplication leads to cancer cells' death. Therefore, inhibitors of DNA replication could specifically kill cancer cells. Based on this concept, many chemotherapeutic agents were developed and have been used to treat cancer patients. However, there are a limited number of agents available in the clinical setting, and some of those that do exist have low efficacy and severe side effects. Therefore, if we can find the compounds that effectively block DNA replication either by directly damaging DNA or by inhibiting other cellular mechanisms, the options for cancer treatment will be broadened. With this in mind, we developed a quantitative high-throughput ELG1-luciferase reporter gene assay. Small molecules that specifically block ELG1 function in response to DNA damage can be identified by monitoring the suppression of luciferase activity. Since ELG1 defines a pathway for repairing DNA damage, agents blocking ELG1 function can be used to sensitize cancer cells to chemotherapeutic agents whose mechanism of action involves the induction of DNA damage.
Assay Protocol Summary: For genotoxicity screening, 2,000 cells in 4 uL/well were dispensed into white, solid-bottom 1536-well plates using a solenoid-based dispenser. Following transfer of 1 uL 5-Fluorouridine and 23 nL compound or DMSO vehicle by a pin tool, the plates were incubated 16 hr at 37 °C and 5% CO2. 5 ul ONE-Glo (Promega) was then added to each plate and following a 30 min incubation at room temperature, luciferase activity was quantified on a ViewLux CCD-based plate reader.
On the % scale 0 is the no-effect control and ±100 the full control effect; potency means the concentration at half of the fitted maximal effect.

Structure (SMILES)	activity change, negative = inhibition	Potency
COc1ccc(C(=O)c2c3ccc([N+](=O)[O-])cc3[n+]([O-])n2CCCN)cc1	-19.9% (inactive)	–
CCc1nn(CCCC(=O)Nc2ccc(C)cc2C)c(=O)c2cc3occc3n12	2.59% (inactive)	–
CCCNC(=O)Nc1ccccc1C(=O)Nc1ccc(OC)cc1	23.7% (inactive)	–
CCCC(=O)N1CCN(c2nnc(-c3ccc(C)cc3)c3ccccc23)CC1	19.1% (inactive)	–
O=C(CN(c1ccc2c(c1)OCCO2)S(=O)(=O)c1ccccc1)Nc1ccc2c(c1)OCO2	–	9.2 µM (active)
COC(=O)c1cc(-c2cccs2)nc2ccccc12	2.19% (inactive)	–
COc1ccc(C(=O)COC(=O)CN2C(=O)C3CC=CCC3C2=O)c(OC)c1 (stereo not drawn)	0% (inactive)	–
O=C(c1ccc(Cl)c(S(=O)(=O)N2CCCCCC2)c1)N1CCN(c2ccc(O)cc2)CC1	–	20.6 µM (active)
CCN(C(=O)COC(=O)CCC(=O)c1cccs1)C1CCCCC1	0% (inactive)	–
O=C1CC2(CC(c3ccc(Cl)cc3)=NO2)C(=O)N1c1ccccc1 (stereo not drawn)	-2.34% (inactive)	–
CCOc1ccc(N(CC)S(=O)(=O)c2cccc3nsnc23)cc1	-15.1% (inactive)	–
Cc1cc(C)c(C)c(S(=O)(=O)N2CCN(C(=O)c3ccc4c(=O)n5c(nc4c3)CCC5)CC2)c1C	-26.1% (inactive)	–
CCN(CC)S(=O)(=O)c1ccc(N2CCOCC2)c(NC(=O)C(C)Oc2ccc(F)cc2)c1 (stereo not drawn)	–	8.2 µM (active)
Cc1nn(-c2ccccc2)c2c1c(C)c(CCC(=O)NCC1CCCO1)c(=O)n2C (stereo not drawn)	-27.6% (inactive)	–
C=CC(COCc1ccccc1)N(CC(=O)OC)S(=O)(=O)c1cc(Br)ccc1OC (stereo not drawn)	-2.49% (inactive)	–
COc1ccc(NS(=O)(=O)c2ccc(C)c(C(=O)N(C)Cc3ccc(OC)cc3OC)c2)cc1	-22.6% (inactive)	–
O=S(=O)(c1ccc(F)cc1)N1CCN=C1SCc1cccc(F)c1	0.508% (inactive)	–
O=C(COc1ccccc1F)NNC(=O)c1cc(Br)ccc1Cl	16.7% (inactive)	–
Cc1ccc(NC(=O)C2CC2)cc1S(=O)(=O)N1CCOCC1	-2.57% (inactive)	–
COC(=O)[C@]1(S(=O)(=O)c2ccccc2)C[C@@H]2ON=C(c3ccc(OC)cc3)[C@@H]2C1	3.37% (inactive)	–
O=C1CCN(Cc2ccccc2)CCN1[C@H](CSc1ccccc1)c1ccccc1	26.6% (inactive)	–
Cc1cc(Br)ccc1NC(=O)c1cnc(N2CCN(c3ccccn3)CC2)c2ccccc12	–	11.6 µM (active)
COc1ccc(NC(=O)CN2C(=O)C(c3ccccc3)=NC23CCCCCC3)cc1OC	–	23.1 µM (active)
CCOc1ccccc1NC(=O)C1CCC(CNc2c(N3CCOCC3)c(=O)c2=O)CC1 (stereo not drawn)	0.0516% (inactive)	–

Structure (SMILES)	activity change, negative = inhibition	Potency
Cc1ccc(C)c(C(=O)COC(=O)Cn2[nH]c(=O)c3ccccc3c2=O)c1	-0.316% (inactive)	–
Cc1ccc(S(=O)(=O)N2CCOCC2)cc1NC(=O)CSc1nnc(N)s1	-8.75% (inactive)	–
CCn1c(C(O)c2cc(OC)ccc2OC)nc2ccccc21 (stereo not drawn)	-22% (inactive)	–
CCCn1c(C(C)Nc2nc(-c3ccc(C)cc3)cs2)nc2cc(Cl)c(N3CCCCC3)cc21 (stereo not drawn)	16.4% (inactive)	–
CN(CC(=O)Nc1ccc(F)c(F)c1F)C(=O)Cn1cnc2c1c(=O)n(C)c(=O)n2C	13% (inactive)	–
O=C(Nc1ccccc1N1CCOCC1)c1ccc(OCc2cscn2)cc1	-20.9% (inactive)	–
NS(=O)(=O)c1ccc(CCNc2nc(C(F)(F)F)nc3ccccc23)cc1	–	11.6 µM (active)
Cc1cccc(N2CCC(NCc3c(C(=O)N4CCCCC4)nc4c(C)cccn34)CC2)c1	–	25.9 µM (active)
COc1ccc(OC)c(NC(=O)c2sc3nc(C)cc(C)c3c2N)c1	21.9% (inactive)	–
COc1cc(C2CC(=O)Oc3cc(OC)c(OC)c(OC)c32)cc(OC)c1OC (stereo not drawn)	17.8% (inactive)	–
COc1ccc(NC(=O)c2sc(N3CCOCC3)nc2-c2ccccc2)c(OC)c1	–	13 µM (active)
COc1ccc(NC(=O)C2=NNC(=O)CC2)cc1S(=O)(=O)N1CCCCC1	0.964% (inactive)	–
CC1=C(C(N)=O)C(c2ccc(Br)cc2)n2ncnc2N1 (stereo not drawn)	0% (inactive)	–
O=C(c1cn(-c2ccccc2)nc1-c1cc2ccccc2oc1=O)N1CCOCC1	–	7.3 µM (active)
Cc1ccc2c(c1)C1CN(C)CCC1N2S(=O)(=O)c1cccc(F)c1 (stereo not drawn)	10.5% (inactive)	–
Cc1cccc(-c2oc3ccc(-c4ccc5c(c4)OCO5)cc3c2C#Cc2cncn2C)c1	19.1% (inactive)	–
COc1ccc(N2CCN(C3CCCCC3NS(=O)(=O)c3ccccc3)CC2)cc1 (stereo not drawn)	-5.22% (inactive)	–
O=C(Nc1ccccc1Cl)Nn1cnnc1	0.688% (inactive)	–
Cc1c(C(=O)Nc2ccccc2Cl)oc2ccc(S(=O)(=O)N3CCC4(CC3)OCCO4)cc12	–	3.66 µM (active)
c1csc(CN2CCN(Cc3cccs3)C2c2cccs2)c1	12.2% (inactive)	–
CC(=O)Nc1nc(C)c(-c2csc(Nc3ccc(S(N)(=O)=O)cc3)n2)s1	-12.6% (inactive)	–
CCCc1ccc(-c2c(C)sc(NC(=O)c3ccnn3C)c2C#N)cc1	–	18.4 µM (active)
COc1ccc(S(=O)(=O)N2CCCCC2)cc1NC(=O)C1CC(=O)N(c2ccc3c(c2)OCCO3)C1 (stereo not drawn)	-20.1% (inactive)	–
CCCN(C(=O)c1nc2nccc(C)n2n1)c1c(N)n(Cc2ccccc2)c(=O)[nH]c1=O	7.75% (inactive)	–
